{
  "source": "PubChem BioAssay AID2533",
  "about": "(National Center for Advancing Translational Sciences (NCATS), 2010)",
  "note": "Inconclusive results are not listed. Entries that show only a call come without a potency. Calls of active or inactive are those of the source. Calls come from the whole dose curve; as a rule, active = well fitted activation curve with a large enough effect; inconclusive = small, poorly fitted or top-dose-only effect; inactive = flat fitted curve, though single readings scatter. Potency is the fitted concentration of half-maximal effect.",
  "data": [
    {"target": "Pyruvate kinase PKM (Homo sapiens) (UniProt P14618)", "sequence (P14618 whole entry, looked up, canonical isoform)": "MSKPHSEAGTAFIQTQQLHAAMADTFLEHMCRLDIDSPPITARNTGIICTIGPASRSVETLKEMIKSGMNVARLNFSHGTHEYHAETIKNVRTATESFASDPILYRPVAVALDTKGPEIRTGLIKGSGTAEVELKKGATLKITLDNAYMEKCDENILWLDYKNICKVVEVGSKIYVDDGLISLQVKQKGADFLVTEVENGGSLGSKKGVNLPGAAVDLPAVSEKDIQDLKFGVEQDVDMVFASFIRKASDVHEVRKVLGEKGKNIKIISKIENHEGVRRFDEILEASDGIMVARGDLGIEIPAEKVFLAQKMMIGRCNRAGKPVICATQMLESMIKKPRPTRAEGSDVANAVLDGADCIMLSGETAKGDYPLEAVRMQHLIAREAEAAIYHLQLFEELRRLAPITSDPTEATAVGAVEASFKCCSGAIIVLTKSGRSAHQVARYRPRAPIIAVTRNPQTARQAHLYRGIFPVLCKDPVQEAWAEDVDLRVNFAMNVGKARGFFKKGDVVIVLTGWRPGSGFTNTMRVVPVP", "assay": "Confirmation Concentration-Response Assay for Activators of Human Muscle isoform 2 Pyruvate Kinase: for Probe SAR; note: nearly all actives have a fitted effect of over 60% in size", "settings": "purified PKM2, ATP generation, Kinase-Glo luminescence; series mostly up to 57.5 µM", "source_text": "NIH Chemical Genomics Center [NCGC]\nMatthew G. Vander Heiden, M.D., Ph.D. [Harvard Medical School, 77 Avenue Louis Pasteur, Boston, MA 02115]\nHuman pyruvate kinase muscle 2 (hPK-M2) enzyme was supplied as a highly purified (>95% pure) preparation from Harvard Medical School and assayed for its ability to generate ATP from ADP using phosphoenolpyruvate (PEP) as a substrate. ATP generation was detected in a coupled reaction by luciferase-mediated luminescence, an ATP-dependent process. […] The enzyme was assayed at an intermediate level of activity to screen for both inhibitors and activators.\nNCGC Assay Protocol Summary:\nThree uL of substrate mix (at r.t.) in assay buffer (50 mM Imidazole pH7.2, 50 mM KCl, 7 mM MgCl2, 0.01% Tween 20, 0.05% BSA) was dispensed into white solid bottom 1,536 well microtiter plates so that the final concentrations of substrates in the assay were 0.1 mM ADP and 0.5 mM PEP. 23 nL of compound were delivered by a pin tool and 1 uL of enzyme mix (final concentration of 0.1 nM) in assay buffer (4 degree Celsius) was added. Plates were incubated at room temperature for 1 hour. Two uL of detection mix (Kinase-Glo, Promega; at 4 degree Celsius protected from light) was added and luminescence read by a ViewLux (Perkin Elmer) at 1 second exposure/plate. Data were normalized to the uninhibited (column 3) and AC100 inhibition (no enzyme in column 2). To monitor activation, the first column contained a titration of the activator, NCGC00031955-03 (16-point 1:2 dilutions in duplicate starting at 57 uM) and the first 16 rows of column 4 contained 57 uM of NCGC00031955-03.", "values": [
      {"molecule": "O=S1(=O)N=C(Oc2ccccc2Cl)c2ccccc21", "Potency": "inactive"},
      {"molecule": "COc1ccc(N2C(=O)c3ccccc3S2(=O)=O)cc1", "Potency": "inactive"},
      {"molecule": "O=S1(=O)N=C(Oc2ccc(Br)cc2)c2ccccc21", "Potency": "inactive"},
      {"molecule": "Nc1ccc(S(=O)(=O)N2CCCN(S(=O)(=O)c3ccc4c(c3)OCCO4)CC2)cc1", "Potency": "1030 nM (active)"},
      {"molecule": "COc1ccc(-c2nc3cccc(C)n3c2Nc2ccc(C)cc2)cc1", "Potency": "inactive"},
      {"molecule": "COc1cccc(NS(=O)(=O)c2ccc3c(c2)CCC(=O)N3)c1", "Potency": "5170 nM (active)"},
      {"molecule": "O=C1CCc2cc(S(=O)(=O)Nc3ccc(-c4ccccc4)cc3)ccc2N1", "Potency": "inactive"},
      {"molecule": "COc1ccc(NS(=O)(=O)c2ccccc2C(=O)O)cc1", "Potency": "inactive"},
      {"molecule": "Cc1ccn2c(NC3CCCCC3)c(-c3ccc(C)o3)nc2c1", "Potency": "inactive"},
      {"molecule": "O=C1CCc2cc(S(=O)(=O)Nc3cccc(Br)c3)ccc2N1", "Potency": "259 nM (active)"},
      {"molecule": "COc1cc(F)c(S(=O)(=O)N2CCN(S(=O)(=O)c3cccs3)CC2)c(F)c1", "Potency": "36.6 nM (active)"},
      {"molecule": "O=S1(=O)N=C(Sc2cccc3cccnc23)c2ccccc21", "Potency": "inactive"},
      {"molecule": "O=S1(=O)N=C(Oc2ccc3ccccc3c2)c2ccccc21", "Potency": "inactive"},
      {"molecule": "CC(=O)Nc1cccc(S(=O)(=O)N2CCN(S(=O)(=O)c3c(F)cccc3F)CC2)c1", "Potency": "14600 nM (active)"},
      {"molecule": "Cc1ccc(-c2nc3ccccn3c2Nc2ccccc2C)o1", "Potency": "inactive"},
      {"molecule": "N#Cc1cccc(OC2=NS(=O)(=O)c3ccccc32)c1", "Potency": "inactive"},
      {"molecule": "COc1cc(F)c(S(=O)(=O)N2CCN(S(=O)(=O)c3ccc(NC(C)=O)cc3)CC2)c(F)c1", "Potency": "13000 nM (active)"},
      {"molecule": "O=C1CCc2cc(S(=O)(=O)Nc3ccc(Cl)cc3)ccc2N1", "Potency": "2060 nM (active)"},
      {"molecule": "COc1cc(F)c(S(=O)(=O)N2CCN(S(=O)(=O)c3cccc(N)c3)CC2)c(F)c1", "Potency": "23.1 nM (active)"},
      {"molecule": "Cc1ccccc1OC1=NS(=O)(=O)c2ccccc21", "Potency": "inactive"},
      {"molecule": "Cc1cccc(OC2=NS(=O)(=O)c3ccccc32)c1", "Potency": "inactive"},
      {"molecule": "Cc1ccc(NS(=O)(=O)c2cccc(Cl)c2)cc1C", "Potency": "16300 nM (active)"},
      {"molecule": "Cc1ccc(NS(=O)(=O)c2ccc3c(c2)CCC(=O)N3)cc1F", "Potency": "517 nM (active)"},
      {"molecule": "Cc1ccccc1Nc1c(-c2ccc(Cl)s2)nc2ccccn12", "Potency": "inactive"},
      {"molecule": "O=C1c2ccccc2C(=O)N1Cc1ccccc1", "Potency": "inactive"},
      {"molecule": "CC(=O)Nc1ccc(S(=O)(=O)N2CCN(S(=O)(=O)c3ccc4c(c3)OCCO4)CC2)cc1", "Potency": "1630 nM (active)"},
      {"molecule": "O=C1CCc2cc(S(=O)(=O)Nc3ccccn3)ccc2N1", "Potency": "inactive"},
      {"molecule": "Cc1ccc(-c2nc3ccc(Cl)cn3c2Nc2ccccc2)o1", "Potency": "inactive"},
      {"molecule": "COc1cc(F)c(S(=O)(=O)N2CCN(S(=O)(=O)c3ccc(N)cc3)CC2)c(F)c1", "Potency": "130 nM (active)"},
      {"molecule": "Cc1ccccc1Nc1c(-c2ccccc2)nc2cccc(C)n12", "Potency": "inactive"},
      {"molecule": "Cc1ccc(C)c(NC2=NS(=O)(=O)c3ccccc32)c1", "Potency": "inactive"},
      {"molecule": "Cc1cc(N2C(=O)c3ccccc3C2=O)n[nH]1", "Potency": "inactive"},
      {"molecule": "O=S1(=O)N=C(Oc2cccc(Br)c2)c2ccccc21", "Potency": "inactive"},
      {"molecule": "Cc1ccc(NS(=O)(=O)c2cc3c(cc2Cl)CCC(=O)N3)cc1C", "Potency": "163 nM (active)"},
      {"molecule": "O=C1c2ccccc2C(=O)N1c1cccc2ncccc12", "Potency": "inactive"},
      {"molecule": "Nc1ccccc1OC1=NS(=O)(=O)c2ccccc21", "Potency": "inactive"},
      {"molecule": "CC(=O)Nc1ccccc1OC1=N[S+](=O)([O-])c2ccccc21", "Potency": "inactive"},
      {"molecule": "Cc1cc(NS(=O)(=O)c2ccc3c(c2)CCC(=O)N3)ccc1Cl", "Potency": "517 nM (active)"},
      {"molecule": "Cc1ccc(NS(=O)(=O)c2ccc(Cl)cc2)cc1C", "Potency": "23100 nM (active)"},
      {"molecule": "O=C(O)c1ccccc1OC1=NS(=O)(=O)c2ccccc21", "Potency": "inactive"}
    ]}
  ]
}
